Screening data: PubChem BioAssay, National Center for Advancing Translational Sciences (NCATS)
GLP1R ag – qHTS of GLP-1 Receptor Agonists; Glucagon-like peptide 1 receptor (Homo sapiens), P43220; hit rate 0.007% among 380,000; HEK293 GLP-1R CRE-luciferase, luminescence, 4-6 h; cells express a hypersensitive GLP-1R form; Potency, µM (highest dose often 45.6 µM), for inactives: at the top dose activation, hits mostly activators; AID 624172, 2012; also: % of control where 0% means no effect
Target sequence (P43220 whole entry, looked up): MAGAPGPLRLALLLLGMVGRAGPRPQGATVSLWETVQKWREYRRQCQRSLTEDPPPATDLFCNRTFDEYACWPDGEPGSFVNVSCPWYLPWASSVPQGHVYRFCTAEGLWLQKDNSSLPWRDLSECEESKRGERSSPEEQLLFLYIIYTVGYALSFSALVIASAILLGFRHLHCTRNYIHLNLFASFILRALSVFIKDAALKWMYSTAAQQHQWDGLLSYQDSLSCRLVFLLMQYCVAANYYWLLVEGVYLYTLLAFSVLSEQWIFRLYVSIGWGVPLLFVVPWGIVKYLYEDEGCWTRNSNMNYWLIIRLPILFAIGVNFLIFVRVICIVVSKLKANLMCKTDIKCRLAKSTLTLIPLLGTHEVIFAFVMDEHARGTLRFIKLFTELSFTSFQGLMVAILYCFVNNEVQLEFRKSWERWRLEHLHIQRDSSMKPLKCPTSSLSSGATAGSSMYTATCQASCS
BRCA1 expr up – qHTS Assay to Identify Small Molecule Activators of BRCA1 Expression; MCF7-BRCA1-FFLuc reporter, luminescence, 48 h; response scale: scaled: vehicle 0%, 10 µM genistein 100%; Potency, µM (series often up to 46.1 µM), for inactives: at the top dose activation, actives largely listed as activators; hit rate 1.1% among 380,000; AID 624202, 2012; also: nearly all actives have a fitted effect of over 80% in size
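MCF7-BRCA1-FFLuc, 2000 cells/well; 2 h attach, 37 °C/5% CO2; compound 48 h; luciferase substrate 15 min; luminescence end-point. Norm. to genistein 10 microM max activation and DMSO; concentration-response curves fitted.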
GLP1R cytotox – qHTS of GLP-1 Receptor Inverse Agonists: Cytotox Screen; HEK293 cAMP-luciferase reporter cells, luminescence, 24 h; hit rate 0.13% among 410,000; Potency, µM (series often up to 38.3 µM), for inactives: at the top dose activity change, negative = inhibition, most hits filed as inhibitors; AID 624418, 2012;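 also: loss of luciferase light is scored as toxicity; % is scaled to controls: 0 for no effect and ±100 for the full control effect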
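Here, cytotoxicity is scored as loss of luminescence. The MLSMR collection was tested on cells seeded in medium containing 10% Nu serum, with a 24 hr compound exposure preceded by 12 hours of culture.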
GLP-1R inv ag – qHTS of GLP-1 Receptor Inverse Agonists (Inhibition Mode) | HEK293 GLP-1R CRE-luciferase, luminescence, 24 h; GLP-1R form is constitutively active | Potency, µM (titrated, usually from 38.3 µM), for the others: at the top dose activity change, negative = inhibition, hits mostly inhibitors | hit rate 1.6% among 410,000 | AID 624417, 2012; also: % is scaled to controls: 0 for no effect and ±100 for the full control effect; nearly all actives have a fitted effect of over 55% in size
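Cells are plated, allowed 12 hours at 37 deg C, then treated with compounds for 24 hr before luciferase detection reagent is added and luminescence is read after 12 min at room temperature. The HEK293 line carries constitutively active GLP-1R with a cAMP-responsive reporter.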
* hit, by the source's call; u = inconclusive; x = no result given; [ ] = remark or other dose. This is a sample that favours compounds with a hit; in the whole collection about 2.6% have one here. Calls follow the shape of the dose curve; as a rule, active = well fitted curve in the direction sought with a large enough effect; inconclusive = small, poorly fitted or top-dose-only effect, or another doubt; inactive = no such curve, though single readings can be large; an effect the other way counts as inactive or inconclusive. Potency is read from the fitted curve at half-maximal effect.

SMILES	GLP1R ag	BRCA1 expr up	GLP1R cytotox	GLP-1R inv ag
Clc1ccc2c(N/N=C/c3cccc(Br)c3)ccnc2c1	-3%	-52%	u	13µM*
CC(C)(C)c1ccc(NC(=O)C2=CC=CN3CCS(=O)(=O)N=C23)cc1	-5%	10µM*	4%	8%
N/C(=N\OC(=O)COc1ccccc1)c1ccccn1	2%	13µM*	-6%	10%
O=C1/C(=C/c2ccccc2)SC(=S)N1CCCC(=O)N1CCCCC1CCO (stereo not drawn)	-3%	-63%	0%	5µM*
Cc1cccc(NC(=O)c2sc3nc4c(cc3c2N)CN(C(C)C)CC4)c1	x	x	23%	-1%
CCCCN(CC)CCCn1cnc2c([nH]c3ccc(Cl)cc32)c1=O	8%	-10%	-5%	-22%
O=C(COc1ncnc2ccccc12)Nc1cc([N+](=O)[O-])ccc1F	3%	0%	-3%	7%
Cc1cccc(C(=O)Nc2cc(S(=O)(=O)N3CCOCC3)ccc2N2CCCCC2)c1	5%	-45%	-13%	u
CCCC(=O)N1CCC1(C)C(=O)Nc1ncc(C(=O)OC)s1 (stereo not drawn)	-5%	18%	0%	-17%
C[C@@H]1CN([C@H](C)CO)C(=O)c2cc(Br)cnc2O[C@H]1CN(C)C	-1%	14%	2%	20%
Oc1ccc(Cl)c2cccnc12	-2%	-64%	7%	10µM*
COc1ccc(-c2cn3nc(N4CCC(C(=O)NCc5cccc(Cl)c5)CC4)sc3n2)cc1	x	x	-10%	17%
Cc1ccc(NC(=O)Nc2ccc3c(c2)nnn3C)cc1C	5%	2.8µM*	-19%	36%
COc1cccc(-c2nc(CS(=O)(=O)CC(=O)NCc3ccc(C)cc3)c(C)o2)c1	x	x	-8%	u
O=C(CSc1nc2ccccc2s1)CSc1nc2ccccc2s1	4%	-2%	19%	-1%
COc1ccccc1C1=NC(c2ccc(C)cc2)N=C1C (stereo not drawn)	17%	10µM*	12%	u
CCCOc1ccc([N+](=O)[O-])c(N)c1	-1%	4%	0%[1.53 µM]	4%
CSc1nc2ccc3nc(NC(=O)c4cccs4)sc3c2s1	-1%	8.9µM*	3%	8%
O=C(Nc1nnc(C2CCCCC2)s1)c1ccc(Br)s1	-10%	5µM*	-5%	40%
CCOC(=O)c1nn(-c2cccc(OC)c2)c(-c2ccccc2)c1C(=O)c1ccccc1	7%	-36%	-3%	5.6µM*
Cc1ccc(NC(=O)C2CCCN(S(=O)(=O)c3cccc4cccnc34)C2)cc1Cl (stereo not drawn)	x	x	-12%	10µM*
CC(=O)/C(N=Nc1nc2c([nH]1)c(=O)n(C)c(=O)n2C)=C(\C)O	13µM*	0%	2%	80%
COc1ccccc1N1CCN(/N=C/C(Cl)=C/c2ccccc2)CC1	17%	4µM*	-15%	u
N/C(=N\C(=S)Nc1ccc2c(c1)OCO2)c1ccccc1	-2%	4.5µM*	-13%	-16%
NC1C(N)C(N)C1N (stereo not drawn)	x	21%	x	x
CC(NC(=O)Nc1cc(Cl)ccc1Cl)c1c(-n2cccc2)sc2c1CCCC2 (stereo not drawn)	x	x	-10%	3.5µM*
CCOC(=O)C[C@@H](C#N)NC(=O)[C@@H]1CCCN1C(=O)[C@@H](NC(=O)c1ccc(N)c(Cl)c1)C(C)(C)C	8%	-5%	x	x
O=C(COC(=O)c1ccccc1NCCO)NCCc1ccccc1	15%	65%	-9%	8%
